Inconclusive results are not listed. The source made the active and inactive calls. Calls follow the shape of the dose curve; as a rule, active = well fitted curve in the direction sought with a large enough effect in the repeat runs; inconclusive = weak or mixed curves; inactive = no such curve, though single readings can be large; an effect the other way counts as inactive or inconclusive.
Experiments:
[1] = qHTS RealTime-Glo MT Cell Viability Assay in HepG2 cells - 40 hour (AID 1224870); also: nearly all actives have a fitted effect of over 50% in size
How it was run: (§1)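 Real-time viability: cells seeded at 600 per well together with NanoLuc and cell-permeant prosubstrate, compounds added after 5 h incubation. Luminescence tracked at 0, 8, 16, 24, 32 and 40 h of exposure.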

[2] = qHTS RealTime-Glo MT Cell Viability Assay in HEK293 cells - 16 hour (AID 1224872); also: top concentration of the series differs between compounds; nearly all actives have a fitted effect of over 50% in size
How it was run: (§2)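 Assay medium contained NanoLuc luciferase plus cell-permeant prosubstrate, added with HEK293 cells at 600 cells/well. After 5 h at 37 C/5% CO2 compounds were added; plates stayed at 37 C for 40 h with serial luminescence reads.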

[3] = qHTS RealTime-Glo MT Cell Viability Assay in HEK293 cells - 40 hour (AID 1224874); settings: RealTime-Glo luminescence; max response: stronger effect = lower value; also: nearly all actives have a fitted effect of over 50% in size; also: potency is read from the fitted curve at half-maximal effect
How it was run: (§3)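 Viable HEK293 cells reduce a cell-permeant prosubstrate; the product diffuses out and is consumed by NanoLuc in the medium to give light. Compounds went in after a 5 h incubation and plates were read over the treatment course.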

[4] = A CellTox Green Cytotoxicity Assay to monitor cytotoxicity in HEK293 cells - 24 hour (AID 1224875); also: series mostly up to about 77 µM; nearly all actives have a fitted effect of over 45% in size
How it was run: (§4)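 Fluorescence intensity, read at 0, 8, 16, 24, 32 and 40 h of compound treatment, reflected dye binding to DNA of dead HEK293 cells; compounds (23 nL, DMSO) were added 5 h after plating cells with reagent.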

[5] = qHTS RealTime-Glo MT Cell Viability Assay in HepG2 cells - 32 hour (AID 1224877); also: nearly all actives have a fitted effect of over 55% in size
How it was run: (§5)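 qHTS, HepG2, 600 cells/well, RealTime-Glo (NanoLuc + prosubstrate) added with cells; 5 h preincubation; DMSO compound addition; 37 C; luminescence at 0/8/16/24/32/40 h.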

[6] = A CellTox Green Cytotoxicity Assay to monitor cytotoxicity in HepG2 cells - 24 hour (AID 1224878); also: nearly all actives have a fitted effect of over 45% in size
How it was run: (§6)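 Using 1536-well format, dye-containing HepG2 suspension was seeded, allowed 5 h at 37 C/5% CO2, dosed by pintool with compounds, positive and negative controls, and imaged for fluorescence across 40 h.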

[7] = A CellTox Green Cytotoxicity Assay to monitor cytotoxicity in HepG2 cells - 40 hour (AID 1224879); also: nearly all actives have a fitted effect of over 40% in size
How it was run: as §6

[8] = qHTS RealTime-Glo MT Cell Viability Assay in HEK293 cells - 0 hour (AID 1224880); also: nearly all actives have a fitted effect of over 45% in size; also: potency is read from the fitted curve at half-maximal effect; as to activity change, negative = cytotoxicity: top concentration of the series differs between compounds
How it was run: as §3

[9] = A CellTox Green Cytotoxicity Assay to monitor cytotoxicity in HepG2 cells - 0 hour (AID 1224882); also: nearly all actives have a fitted effect of over 35% in size
How it was run: as §6

[10] = A CellTox Green Cytotoxicity Assay to monitor cytotoxicity in HepG2 cells - 32 hour (AID 1224883); also: nearly all actives have a fitted effect of over 50% in size
How it was run: as §6

[11] = A CellTox Green Cytotoxicity Assay to monitor cytotoxicity in HEK293 cells - 8 hour (AID 1224884); also: nearly all actives have a fitted effect of over 35% in size
How it was run: as §4

[12] = qHTS RealTime-Glo MT Cell Viability Assay in HepG2 cells - 16 hour (AID 1224885); also: nearly all actives have a fitted effect of over 50% in size
How it was run: as §5

[13] = qHTS RealTime-Glo MT Cell Viability Assay in HEK293 cells - 24 hour (AID 1224886); also: nearly all actives have a fitted effect of over 50% in size; also: potency is read from the fitted curve at half-maximal effect; as to activity change, negative = cytotoxicity: top concentration of the series differs between compounds
How it was run: as §2

[14] = A CellTox Green Cytotoxicity Assay to monitor cytotoxicity in HEK293 cells - 16 hour (AID 1224888); also: nearly all actives have a fitted effect of over 35% in size
How it was run: as §4

[15] = qHTS RealTime-Glo MT Cell Viability Assay in HepG2 cells - 0 hour (AID 1224889); also: nearly all actives have a fitted effect of over 50% in size; also: potency is read from the fitted curve at half-maximal effect
How it was run: as §5

[16] = A CellTox Green Cytotoxicity Assay to monitor cytotoxicity in HEK293 cells - 40 hour (AID 1224871); also: nearly all actives have a fitted effect of over 45% in size
How it was run: as §4

[17] = qHTS RealTime-Glo MT Cell Viability Assay in HepG2 cells - 8 hour (AID 1224873); also: nearly all actives have a fitted effect of over 55% in size
How it was run: as §1

[18] = A CellTox Green Cytotoxicity Assay to monitor cytotoxicity in HEK293 cells - 32 hour (AID 1224881); also: nearly all actives have a fitted effect of over 40% in size
How it was run: as §4

[19] = A CellTox Green Cytotoxicity Assay to monitor cytotoxicity in HepG2 cells - 16 hour (AID 1224876); also: nearly all actives have a fitted effect of over 45% in size
How it was run: as §6

[20] = qHTS RealTime-Glo MT Cell Viability Assay in HEK293 cells - 8 hour (AID 1224887); also: nearly all actives have a fitted effect of over 50% in size; also: potency is read from the fitted curve at half-maximal effect; as to activity change, negative = cytotoxicity: top concentration of the series differs between compounds
How it was run: as §3
% is scaled to controls: 0 for no effect and ±100 for the full control effect.

CC(C)C(=O)OCCc1ccccc1
inactive: outcome [1] | Potency [2] | max response [3] -2.86% | outcome [4] | outcome [5] | outcome [6] | Potency [7] | Potency [8] | outcome [9] | Potency [10] | Potency [11] | outcome [12] | Potency [13] | outcome [14] | Potency [15]

O=C1c2cccc3c2[C@H](CCC3)CN1[C@@H]1CN2CCC1CC2
active: Potency [3] 6.01 µM
inactive: outcome [1] | Potency [16] | outcome [17] | outcome [4] | outcome [5] | outcome [6] | Potency [7] | Potency [18] | outcome [9] | Potency [10] | Potency [11] | outcome [12] | outcome [14] | Potency [15]

CC(COC(C)(C)C)OCCCO (stereo not given)
inactive: outcome [1] | Potency [16] | outcome [17] | outcome [4] | outcome [19] | outcome [5] | outcome [6] | Potency [7] | Potency [8] | Potency [18] | outcome [9] | Potency [10] | Potency [11] | outcome [12] | Potency [13] | outcome [14] | Potency [15]

COCCOC(=O)C1=C(C)NC(C)=C(C(=O)OC(C)C)C1c1cccc([N+](=O)[O-])c1 (stereo not given)
inactive: Potency [16] | outcome [4] | outcome [19] | outcome [6] | Potency [7] | Potency [18] | outcome [9] | Potency [10] | Potency [11] | outcome [14]
active: Potency [8] 2.39 µM | Potency [15] 601 nM

COCCc1ccc(OCC2CO2)cc1 (stereo not given)
inactive: outcome [1] | Potency [16] | max response [3] 13.1% | outcome [4] | outcome [19] | outcome [5] | outcome [6] | Potency [7] | Potency [8] | Potency [18] | outcome [9] | Potency [10] | Potency [11] | outcome [12] | Potency [13] | Potency [20] | outcome [14] | Potency [15]

NS(=O)(=O)c1cc2c(cc1Cl)CN(C1CCCCC1)C2=O
inactive: outcome [1] | Potency [16] | outcome [4] | outcome [19] | outcome [5] | outcome [6] | Potency [7] | Potency [8] | Potency [18] | outcome [9] | Potency [10] | Potency [11] | outcome [12] | outcome [14] | Potency [15]
active: Potency [3] 9.52 µM | Potency [13] 9.52 µM

O=Cc1ccc(Cl)c(Cl)c1
inactive: outcome [1] | Potency [16] | outcome [17] | outcome [4] | outcome [19] | outcome [5] | outcome [6] | Potency [7] | Potency [8] | Potency [18] | outcome [9] | Potency [10] | Potency [11] | outcome [12] | Potency [13] | Potency [20] | outcome [14] | Potency [15]

COC(=O)C1CC(=O)C(C(=O)OC)CC1=O (stereo not given)
inactive: cytotoxicity increase [16] 1.85% [at 6.97 µM] | activity change, negative = cytotoxicity [2] 7.32% [at 6.97 µM] | viability change, negative = cytotoxic [17] -14.8% [at 6.97 µM] | activity change [4] 2.42% [at 6.97 µM] | cytotoxicity increase [19] -5.58% [at 6.97 µM] | activity change, negative = cytotoxic [5] 12.6% [at 6.97 µM] | cytotoxicity [6] -7.82% [at 6.97 µM] | cytotoxicity increase [7] -13.2% [at 6.97 µM] | activity change, negative = cytotoxicity [8] 2.08% [at 6.97 µM] | cytotoxicity increase [18] 0.949% [at 6.97 µM] | cytotoxicity [9] -5.98% [at 6.97 µM] | cytotoxicity increase [10] -7.66% [at 6.97 µM] | cytotoxicity increase [11] 10.4% [at 6.97 µM] | activity change, negative = cytotoxic [12] -8.58% [at 6.97 µM] | activity change, negative = cytotoxicity [13] 0.682% [at 6.97 µM] | activity change, negative = cytotoxicity [20] 5.57% [at 6.97 µM] | activity change [14] 2.56% [at 6.97 µM] | activity change, negative = cytotoxicity [15] -20.4% [at 6.97 µM]

COc1ccc(S(=O)(=O)N2c3ccc(Cl)cc3[C@@](O)(c3ccccc3Cl)[C@H]2C(=O)N2CCC[C@@H]2C(N)=O)cc1OC
inactive: outcome [1] | Potency [16] | outcome [17] | outcome [4] | outcome [19] | outcome [5] | outcome [6] | Potency [7] | Potency [18] | outcome [9] | Potency [10] | Potency [11] | outcome [12] | outcome [14] | Potency [15]

CC(C)(C)c1nnc(NS(=O)(=O)c2ccc(N)cc2)s1
inactive: outcome [1] | Potency [16] | outcome [17] | outcome [4] | outcome [19] | outcome [5] | outcome [6] | Potency [7] | Potency [8] | Potency [18] | outcome [9] | Potency [10] | Potency [11] | outcome [12] | Potency [13] | Potency [20] | outcome [14] | Potency [15]

CC(CC=O)CCCC(C)(C)O (stereo not given)
inactive: outcome [1] | Potency [16] | outcome [4] | outcome [19] | outcome [5] | outcome [6] | Potency [7] | Potency [8] | Potency [18] | outcome [9] | Potency [10] | Potency [11] | outcome [12] | Potency [13] | Potency [20] | outcome [14] | Potency [15]

COc1cc2c(cc1OC)C(=O)CC2
inactive: outcome [1] | Potency [16] | outcome [17] | outcome [4] | outcome [19] | outcome [5] | outcome [6] | Potency [7] | Potency [8] | Potency [18] | outcome [9] | Potency [10] | Potency [11] | outcome [12] | Potency [13] | Potency [20] | outcome [14] | Potency [15]

CC(S)C(=O)NCC(=O)O (stereo not given)
inactive: outcome [1] | Potency [2] | outcome [17] | outcome [5] | outcome [6] | Potency [7] | Potency [8] | outcome [9] | Potency [10] | outcome [12] | Potency [13] | Potency [20] | Potency [15]

CC(=O)Nc1ccc(S(=O)(=O)Cl)cc1
inactive: outcome [1] | Potency [16] | outcome [17] | outcome [4] | outcome [5] | outcome [6] | Potency [7] | Potency [18] | outcome [9] | Potency [10] | Potency [11] | outcome [12] | Potency [13] | Potency [20] | outcome [14] | Potency [15]

O=C1CCCC(=O)O1
inactive: outcome [1] | Potency [16] | outcome [17] | max response [3] 15.9% | outcome [4] | outcome [6] | Potency [7] | Potency [8] | Potency [18] | outcome [9] | Potency [10] | Potency [11] | outcome [12] | Potency [13] | Potency [20] | outcome [14] | Potency [15]

O=C(OCC(O)CO)c1ccccc1Nc1ccnc2c(C(F)(F)F)cccc12 (stereo not given)
inactive: outcome [1] | Potency [16] | outcome [17] | outcome [4] | outcome [5] | outcome [6] | Potency [7] | Potency [8] | Potency [18] | outcome [9] | Potency [10] | Potency [11] | outcome [12] | outcome [14] | Potency [15]
active: Potency [13] 4.77 µM | Potency [20] 3.79 µM

CC(=O)Nc1cccc(C)c1
inactive: outcome [1] | Potency [16] | outcome [17] | outcome [4] | outcome [19] | outcome [5] | outcome [6] | Potency [7] | Potency [8] | Potency [18] | outcome [9] | Potency [10] | Potency [11] | outcome [12] | outcome [14] | Potency [15]

CCCCCCCC/C=C\CCCCCCCC(=O)OCCCC
inactive: activity change, negative = cytotoxic [1] 12.2% [at 15.8 µM] | cytotoxicity increase [16] -33.9% [at 15.8 µM] | viability change, negative = cytotoxic [17] -0.413% [at 15.8 µM] | activity change [4] -32.5% [at 15.8 µM] | cytotoxicity [6] -11.8% [at 15.8 µM] | cytotoxicity increase [7] -13.9% [at 15.8 µM] | activity change, negative = cytotoxicity [8] -2.24% [at 15.8 µM] | cytotoxicity increase [18] -35.2% [at 15.8 µM] | cytotoxicity [9] -2.01% [at 15.8 µM] | cytotoxicity increase [10] -13.6% [at 15.8 µM] | cytotoxicity increase [11] -25.9% [at 15.8 µM] | activity change, negative = cytotoxic [12] 1.32% [at 15.8 µM] | activity change [14] -29.4% [at 15.8 µM] | activity change, negative = cytotoxicity [15] -22.5% [at 15.8 µM]

O=S(=O)(O)CCN1CCN(CCO)CC1
inactive: outcome [1] | Potency [16] | outcome [17] | max response [3] -3.48% | outcome [4] | outcome [5] | outcome [6] | Potency [7] | Potency [8] | outcome [9] | Potency [10] | Potency [11] | outcome [12] | Potency [13] | Potency [20] | outcome [14] | Potency [15]

CCCCCCCCCC(C)=O
inactive: outcome [1] | Potency [16] | outcome [17] | outcome [4] | outcome [5] | outcome [6] | Potency [7] | Potency [8] | Potency [18] | outcome [9] | Potency [10] | Potency [11] | outcome [12] | Potency [13] | Potency [20] | outcome [14] | Potency [15]

From PubChem BioAssay (Tox21)
